BoNT-F LC inh – blocks Botulinum neurotoxin F light chain protease. Multiplex microsphere protease cleavage assay, flow cytometry. inhibition, % at 10 µM. hit rate 0.22% among 360,000. AID 588497; in the data active = inhibition above about 35%, passing the limit was not always enough; inconclusive = no clear call, values can overlap the other calls
MazEF act – activators of E. coli MazEF toxin-antitoxin RNase | AID 504720 | activation, % at 20 µM | FAM/BHQ RNA-DNA oligo cleavage fluorescence, 5 h | P0AE70 | hit rate 0.32% among 350,000; in the data active = activation above about 50%
Anthrax LF inh2 – blocks Bacillus anthracis lethal factor protease. P15917. multiplex microsphere protease cleavage assay, LF. inhibition, % at 10 µM. hit rate 0.12% among 360,000. AID 588501
Target sequence (P15917 whole entry, looked up): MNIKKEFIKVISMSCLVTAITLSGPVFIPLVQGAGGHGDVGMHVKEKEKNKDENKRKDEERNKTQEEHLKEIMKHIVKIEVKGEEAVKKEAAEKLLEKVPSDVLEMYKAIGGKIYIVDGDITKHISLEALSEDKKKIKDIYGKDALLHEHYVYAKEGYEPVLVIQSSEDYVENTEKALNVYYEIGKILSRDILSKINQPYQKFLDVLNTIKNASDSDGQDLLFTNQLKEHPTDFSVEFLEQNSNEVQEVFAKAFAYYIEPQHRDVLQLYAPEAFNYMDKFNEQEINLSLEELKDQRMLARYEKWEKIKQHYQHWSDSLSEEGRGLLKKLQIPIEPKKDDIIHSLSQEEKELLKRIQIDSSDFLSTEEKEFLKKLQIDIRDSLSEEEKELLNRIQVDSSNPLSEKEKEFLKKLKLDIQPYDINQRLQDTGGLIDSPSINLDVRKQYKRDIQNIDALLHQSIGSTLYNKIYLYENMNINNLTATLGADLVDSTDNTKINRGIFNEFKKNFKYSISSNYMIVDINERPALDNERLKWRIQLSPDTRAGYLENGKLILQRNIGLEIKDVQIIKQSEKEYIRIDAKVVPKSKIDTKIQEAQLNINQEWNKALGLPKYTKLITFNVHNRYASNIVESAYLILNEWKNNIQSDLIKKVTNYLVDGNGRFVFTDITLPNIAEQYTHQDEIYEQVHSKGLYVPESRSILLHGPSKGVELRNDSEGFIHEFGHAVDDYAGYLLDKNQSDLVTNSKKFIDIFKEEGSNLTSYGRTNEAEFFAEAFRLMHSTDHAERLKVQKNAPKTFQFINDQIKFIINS
Bead autofluor – compound fluorescence in toxin protease inhibitor counterscreen; compound autofluorescence counterscreen, microsphere flow cytometry; active compounds read high; fluorescence intensity (concentration not given with the values); hit rate 3.1% among 360,000; in the data active = fluorescence intensity above about 16000; inconclusive = no clear call, values can overlap the other calls
BoNT-A LC inh2 – BoNT A light chain protease inhibition; multiplex microsphere protease substrate cleavage, flow cytometry; inhibition, % at 10 µM; hit rate 0.17% among 360,000; AID 588499
Large screens that a line does not name were inactive. Shown are actives, neighbours in structure and some others; about 3.7% of the full set was active somewhere. Rule as the data show it, unless noted: active = inhibition above about 30%; inconclusive = no clear call, values can overlap the other calls; inactive = below that.

Cc1cc(C)c(NC(=O)Cn2nnc(C(=O)NCc3ccc4c(c3)OCO4)c2N)c(C)c1	MazEF act 70
CC(C)(C)c1ccc(OCCCn2ccnc2)cc1	none
CC1(C)Cc2nc3nc(SCC(=O)NCCc4ccccc4)n(-c4ccccc4)c(=O)c3cc2CO1	Bead autofluor 16362
O=C(O)CC(NS(=O)(=O)Cc1ccccc1)c1cccc([N+](=O)[O-])c1 (stereo not given)	none
O=c1c2ccccc2sn1-c1ccccc1F	none
Cn1cnnc1SCC(=O)Nc1ccc2nc(SCc3cccc4ccccc34)sc2c1	none
N#Cc1ccc(CN(c2ccncc2)S(=O)(=O)c2ccccc2)cc1	none
CCCCC[C@@H](O)c1cc2ccccc2c(=O)o1	none
Cc1ccc(-n2sc3ccccc3c2=O)cc1S(=O)(=O)N1CCCCC1	BoNT-A LC inh2 32.5
COc1ccccc1N=Cc1c(C)c(C#N)c2[nH]c3ccccc3n2c1=O	MazEF act 143
COc1ccc(C2=NOC(C(=O)NCc3ccccc3)C2)cc1 (stereo not given)	none
Nc1nc(SCc2ccccc2[N+](=O)[O-])c2ncn(Cc3ccccc3)c2n1	none
O=C1c2ccccc2C(=O)N1CCCc1nc2ccccc2c(=O)n1CCCn1ccnc1	Bead autofluor 19567
CCOC(=O)N1CCN(Cc2ccccc2Cl)CC1	Bead autofluor 22232
CCc1ccc(N2C(=O)Cc3c2nc(N)c(C#N)c3N)cc1	Bead autofluor 21928, BoNT-A LC inh2 inconclusive
CSc1ccccc1NC(=O)Nc1ccc(F)c(Cl)c1	Bead autofluor 24571
COC(=O)c1ccc(NS(=O)(=O)c2cccc3cccnc23)cc1	Bead autofluor 18372
C/C(=N\Nc1nnc(C)c(=O)[nH]1)C(=O)O	Bead autofluor 23478
Cc1c(CN(C)C(=O)c2ccc(Br)o2)cnn1C	Bead autofluor 19727, BoNT-A LC inh2 inconclusive
CC(C)CC1C(=O)N(Cc2cn(Cc3ccco3)nn2)CCS(=O)(=O)N1Cc1ccc(-c2ccc(Cl)cc2)cc1 (stereo not given)	none
Cc1cccc(-n2ccc(=O)c(C(=O)Nc3ccc(S(=O)(=O)Nc4nccc(C)n4)cc3)n2)c1	none
CCOC(=O)[C@]12CCCC=C1N(Cc1ccc(Cl)cc1Cl)C(=O)[C@H](CC(=O)N1CCOCC1)C2	none (no result: MazEF act)
O=C(CNC(=O)c1cccs1)Nc1ncccc1O	none
CCOC(=O)[C@H]1[C@H]2COc3ccc(OC)cc3[C@@H]2N2C(=O)[C@H](C)NC(=O)[C@@]12C	none
Cc1nnc(SCC(=O)NC2CCCCCC2)n1N	none
CCOc1ccc(NC(=O)/C=C/c2ccccc2)c([N+](=O)[O-])c1	none
Cc1cccc(C)c1C(O)c1ncc(-c2ccccc2F)[nH]1 (stereo not given)	none (no result: MazEF act)
Nc1ccc(CCCC(=O)NCc2cccnc2)cc1	none
CC(=NCCCn1ccnc1)c1c(O)n(C)c(=O)n(C)c1=O	Bead autofluor 19563
COc1ccc(NC(=O)CN2C(=O)C(C)Oc3ccccc32)cc1 (stereo not given)	Bead autofluor 23500
O=C(N/N=C/c1c(O)ccc2ccccc12)c1cccc(C(F)(F)F)c1	MazEF act 75
CS(=O)(=O)c1nc2ccccc2n1Cc1ccccc1	Bead autofluor 23807
Cc1cccc(NC(=O)CN2CCC(C(=O)c3ccc4c(c3)OCCO4)CC2)c1	none
COc1ccc(-c2ccc(-c3noc(C)n3)c(OC)n2)cc1	none
COc1ccc(CCn2c(=N)c(C(=O)NCc3ccco3)cc3c(=O)n4ccccc4nc32)cc1	Bead autofluor 22951
CCCCn1c(O)c2n(c1=O)Cc1ccccc1N=C2c1ccccc1	none (no result: MazEF act)
O=c1c2ccccc2on1-c1ccccc1	none
Cc1ccc(NC2=NC(c3ccc(C)cc3)n3c(nc(C)cc3=O)N2)cc1 (stereo not given)	Bead autofluor 23058
Cc1ccc(C(=O)CSc2nnc(-c3cccnc3)n2N)cc1	none
COC(=O)C1=C(C)NC(C)=C(C(=O)OC)C1c1cn(-c2ccccc2)nc1-c1ccco1	Bead autofluor 16749
CC(=O)c1ccc(NC(=O)C(C)NCc2ccccc2Cl)cc1 (stereo not given)	none
COc1ccc(C2N(S(=O)(=O)c3ccccc3)CCN2S(=O)(=O)c2ccc(C)cc2)cc1 (stereo not given)	Bead autofluor 17266
O=C(NCc1cccs1)c1nn2cccnc2c1Cl	none
CC(=O)N1CCN(C(=O)COC(=O)COc2c(C)cc(C)cc2C)CC1	none
Cn1c(-c2ccccc2)cnc1NCc1ccc(F)cc1	BoNT-F LC inh inconclusive
COc1ccc(NC(=O)N2CCCc3ccccc32)cc1	Bead autofluor 20850
O=C(CC1N=C(Cc2ccccc2)NNC1=O)N/N=C/c1ccc([N+](=O)[O-])cc1 (stereo not given)	none
O=C1C=C(Nc2ccc(O)cc2)CC(c2ccco2)C1 (stereo not given)	Bead autofluor 23693, BoNT-A LC inh2 inconclusive
C/C(CCc1ccc2c(c1)OCO2)=N\N=C1\NC(=O)CC(C(=O)Nc2ccc(Cl)cc2)S1 (stereo not given)	Bead autofluor 21037
CCNS(=O)(=O)c1ccc(CCC(=O)N2CCc3ccccc3C2)cc1	none
COc1cccc(CNc2ccccn2)c1O	BoNT-F LC inh inconclusive
COc1cccc(C2NC(=O)NC(O)(C(F)(F)F)C2C(=O)c2cccnc2)c1OC (stereo not given)	Bead autofluor 22761
COc1ccc(C2=NOC(C(=O)NC(C)(C)C)C2)cc1 (stereo not given)	Bead autofluor 22564
O=C(c1cc(COc2c(F)cccc2F)on1)N(Cc1ccccc1)CC1CC1	none
CCC(=O)Nc1ccc2nc(SCC(=O)N3CCCC3)sc2c1	Bead autofluor 20940
CCOC(=O)COc1ccc(C(=O)NC2CCCCC2)cc1	Bead autofluor 20056, BoNT-A LC inh2 inconclusive
CCc1cc(C(=O)OC)c(NC(=O)CC2NCCNC2=O)s1 (stereo not given)	Bead autofluor 21532, BoNT-A LC inh2 inconclusive
COc1cccc(C(=O)N2CCCc3ccccc32)c1	Bead autofluor 17528
COc1ccc(C(O)c2nc(/C=C/c3ccc(C(F)(F)F)cc3)cs2)cc1 (stereo not given)	none (no result: MazEF act)
Cc1ccc(S(=O)(=O)N2CCN(C(=O)N3CCOCC3)C2c2ccc(N(C)C)cc2)cc1 (stereo not given)	Bead autofluor 21067, BoNT-A LC inh2 inconclusive
CCCC(=O)NC(C)C(c1cccs1)N1CCN(C)CC1 (stereo not given)	none
Cc1ccc(CNC(=O)c2ccc(Br)o2)cc1	none
COc1ccc(S(=O)(=O)N(C)CC(=O)Nc2cccc(C(C)=O)c2)cc1Cl	Bead autofluor 18037
CCc1c(C)sc(NC(=O)OC)c1C(N)=O	Bead autofluor 17066
Nc1nncn1C(=O)CCc1ccccc1	Bead autofluor 22172, BoNT-A LC inh2 inconclusive

High-throughput results as filed in PubChem.
